Source: PubChem BioAssay (several laboratories)
CYP2C19 activ: increases human CYP2C19 enzyme activity; 96,000 tested, under 10 active; activation factor at 5 µM; recombinant CYP2C19, luciferin-H EGE luminescence; active compounds read high; 0 = fully inhibited enzyme, 1 = untreated enzyme; P33261;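 active = activation factor of at least 2 at 5 µM in the primary screen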
CYP2C9 act: CYP2C9 (human) activation | P11712 | recombinant CYP2C9, luciferin-H conversion, luminescence; active compounds read high; factor 1 = untreated enzyme, 0 = blocked | activation factor at 5 µM | AID 1024 | actives 1.4% (n = 96,000);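 active = activation factor of 2 or more for CYP2C9 at a 5 µM dose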
Target sequence (P11712 whole entry, looked up): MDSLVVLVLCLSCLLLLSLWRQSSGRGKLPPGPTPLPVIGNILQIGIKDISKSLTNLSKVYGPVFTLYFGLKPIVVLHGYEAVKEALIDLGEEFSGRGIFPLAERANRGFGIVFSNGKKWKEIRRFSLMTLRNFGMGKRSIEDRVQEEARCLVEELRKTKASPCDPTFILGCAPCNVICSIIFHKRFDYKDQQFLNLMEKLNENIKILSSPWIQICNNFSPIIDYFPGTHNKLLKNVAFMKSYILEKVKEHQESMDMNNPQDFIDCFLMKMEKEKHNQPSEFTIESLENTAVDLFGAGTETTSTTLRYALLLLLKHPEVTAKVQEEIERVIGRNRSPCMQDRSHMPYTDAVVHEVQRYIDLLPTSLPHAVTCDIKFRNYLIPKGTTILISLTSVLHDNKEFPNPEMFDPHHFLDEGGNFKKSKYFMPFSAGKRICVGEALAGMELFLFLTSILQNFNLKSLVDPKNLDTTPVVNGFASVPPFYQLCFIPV
MRP1 act: MRP-1 activation; H69AR cells + doxorubicin, viability rescue, CellTiter-Glo; viability increase, % at 10 µM; actives 0.61% (n = 140,000); AID 799;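 active = viability gain under doxorubicin at or above a set limit, the compound median plus 3 SD, cut at about 4.7% in these data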;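 note: MRP-1 overexpressing cells given doxorubicin 25 µM after compound pretreatment; 18-22 h compound pretreatment then 72 h with doxorubicin before readout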
CYP2C9 inhib: blocks human cytochrome P450 2C9. P11712. CYP2C9 Supersomes, luciferin-H conversion, luminescence. inhibition, % at 5 µM. actives 20% (n = 96,000). AID 777;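 active = blocking of liver enzyme CYP2C9 beyond about 50% at 5 µM, limit read from the data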
MRP reversal: MRP-mediated drug resistance reversal | H69AR cells + 2 uM doxorubicin, CellTiter-Glo, 72 h | differential viability (reversal), % at 10 µM | actives 0.04% (n = 85,000) | AID 602;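 active = viability drop by adding the cancer drug above about 55%, with treated viability meeting a 40% cutoff, limit read from the data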;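 note: larger differential means the compound sensitizes cells more to doxorubicin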
CYP2C19 inhib: inhibitors of human CYP2C19 | P33261 | inhibition, % at 5 µM | AID 778 | CYP2C19 Supersomes, luciferin-H EGE luminescence, 30 min | actives 21% (n = 96,000);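 active = CYP2C19 inhibition above a set limit at 5 µM in the primary screen, cut at about 50% in these data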
Numbers stand for hits; n = inactive; x = no result shown. Hits are enriched below; roughly 21% of the tested compounds scored in any of these assays.

SMILES	CYP2C19 activ	CYP2C9 act	MRP1 act	CYP2C9 inhib	MRP reversal	CYP2C19 inhib
Cc1ccc(C(=O)CSc2ncn[nH]2)cc1	n	n	n	53	x	n
CCn1c(SCC(=O)N2CCOCC2)nc2c(c1=O)SC(C)C2 (stereo not given)	x	x	n	x	n	x
CN(C)CC(C)(C)CNC(=O)C1CCN(Cc2ccccc2O)CC1	n	n	n	n	n	n
CCOC(=O)C(NC(C)=O)(N1CCOCC1)C(F)(F)F (stereo not given)	n	n	n	n	x	n
C=C(CC)C(=O)c1ccc(OCC(=O)O)c(Cl)c1Cl	x	x	n	x	n	x
CCc1ccc(C(C(=O)NCCOC)N(C(=O)Cn2nnc3ccccc32)c2cccnc2)cc1 (stereo not given)	x	x	n	x	n	x
CC(C)[C@H](NC(=O)c1ccco1)C(=O)OCC(=O)N1CCc2ccccc21	n	n	n	86.8	n	n
COc1ccc(N2CCN(c3nc(Cl)nc(Nc4ccc(F)cc4)n3)CC2)cc1	x	x	n	x	x	x
CC(Sc1nnc(-c2ccccc2)c(-c2ccccc2)n1)C(=O)N1CCc2ccccc21 (stereo not given)	x	x	n	x	x	x
CCOC(=O)c1ccc(NC2c3ccccc3C(=O)N2c2cccnc2)cc1 (stereo not given)	n	n	n	75.2	n	88.1
COc1ccc(S(=O)(=O)Cc2ccc(C(=O)NCCc3ccc(S(N)(=O)=O)cc3)o2)cc1	n	n	n	n	n	n
CCOC(=O)c1[nH]cnc1C(=O)NC(C)C	x	x	n	x	n	x
CC1(C)CC(=O)C(C=Nc2ccc3cn[nH]c3c2)=C(O)C1	n	n	n	n	n	54
O=C1NC2=C(C(=O)CCC2)C(c2ccc3ncccc3c2)N1 (stereo not given)	n	n	n	n	n	n
Cn1c(=O)oc2cc(S(=O)(=O)NCc3ccncc3)ccc21	n	n	n	81	n	98
CCCn1c2ccccc2c2nnc(SCC(=O)Nc3ncccn3)nc21	n	n	n	60	n	52
OC1(c2ccc(F)cc2)CCN(Cc2nnnn2Cc2cccs2)CC1	n	n	n	60	n	75
CCOC(=O)c1ccccc1NC(=O)CN(c1ccccc1C)S(C)(=O)=O	n	n	n	78	n	96
Cc1c(NC(=O)c2ccc(Br)o2)c(=O)n(-c2ccccc2)n1C	n	n	n	n	n	n
CCn1cc(/C=N/NS(=O)(=O)c2ccc(OC)cc2)c(C)n1	n	n	n	69.3	x	86.6
COc1ccc(OCc2nnc(SCC(=O)NCc3ccco3)o2)cc1	n	n	n	71.8	n	n
Cc1ccc(C(C(=O)Nc2ccc3c(c2)OCO3)N(C)C(=O)Cc2c[nH]c3ccccc23)cc1 (stereo not given)	x	x	n	x	x	x
O=C(CSc1nnc(-c2cnccn2)n1Cc1ccco1)c1ccc2ccccc2c1	n	n	n	54	x	n
CC(=O)c1ccc(Oc2cc(C)nc(N3CCOCC3)n2)cc1	x	x	n	x	x	x
O=C(CSc1ccc2nnc(-c3ccccn3)n2n1)NCc1ccco1	x	x	n	x	n	x
SMILES	CYP2C19 activ	CYP2C9 act	MRP1 act	CYP2C9 inhib	MRP reversal	CYP2C19 inhib
CCCc1n[nH]c2c1C(=O)C(C(=O)OC)C(C)(C)C2 (stereo not given)	n	n	n	n	n	86.4
O=c1c2[nH]c3ccc(Cl)cc3c2ncn1CCN1CCCCC1	n	n	n	59.3	n	74.0
CCC(CC)C(=O)Nc1nnc(SCC(=O)N2CCN(c3ccccc3OC)CC2)s1	n	n	n	73	x	50
COc1ccc(NC(=O)c2n[nH]c(=O)c3ccccc23)cc1S(=O)(=O)N1CCCCC1	x	x	n	x	x	x
COc1cccc(NC2c3ccccc3C(=O)N2Cc2ccco2)c1 (stereo not given)	n	n	n	57.2	n	n
Cc1cc(C(=O)NCCC(c2ccccc2)c2ccccc2)c(C)o1	n	n	n	98	x	93
Cc1ccc(NCCc2ccc(C)nc2)cc1	n	n	n	n	n	96
CCCc1nc2sc3c(c2c(=O)n1N)CCC3	n	n	n	n	n	74
COc1cccc(OC)c1/C(O)=C(\C#N)c1nc2ccccc2[nH]1	n	n	n	n	n	58
CCOc1ccccc1N(CC(=O)Nc1ccc2c(c1)OCO2)S(C)(=O)=O	n	n	n	n	n	n
CC1CN(C2CCN(C(=O)c3ccccc3Cl)CC2)CC(C)O1 (stereo not given)	n	n	n	n	n	n
FC(F)(F)c1cnc(/C=C/Nc2ccccc2Cl)c(Cl)c1	n	n	n	n	x	n
Cc1cc(/C=N/NC(=O)C(=O)NCc2ccccn2)c(C)n1-c1ccccc1	x	x	n	x	x	x
CCOC(=O)COc1ccc(Br)cc1C1NC(=O)NC(C)=C1C(=O)NCc1ccccc1 (stereo not given)	n	n	n	83	n	n
CCOC(=O)c1ccc(NC2c3ccccc3C(=O)N2c2ccc(C)cn2)cc1 (stereo not given)	n	n	n	n	n	n
Cc1ccc(OC(=O)C(C)c2cccc(C(=O)c3ccccc3)c2)cc1 (stereo not given)	n	n	n	n	x	n
COC(=O)[C@H](Cc1ccccc1)NC(=O)[C@@]1(C)C[C@@H]1[C@@H](NC(=O)OCc1ccccc1)c1ccccc1	x	x	n	x	x	x
CCOC(=O)c1c(NC(=O)CC)sc(C(C)=O)c1C	n	n	n	77	n	69
Cc1ccc(-n2c(C)cc3c2CC(C)(C)CC3=O)cc1C	n	n	n	n	n	n
Cc1ccc(S(=O)(=O)[N-]c2nc3ccccc3nc2-n2cc[n+](CCC(C)C)c2)cc1	n	n	n	94	n	56
COc1cc(/C=N/NC(=O)CNc2n[nH]c(=O)[nH]c2=O)ccc1O	x	x	n	x	x	x
CN1CCN(c2ncnc3c2cnn3-c2ccc(Cl)cc2)CC1	n	n	n	n	n	n
CC(C(=O)NC(=O)NC1CCCCC1)N1CCN(C(c2ccccc2)c2ccccc2)CC1 (stereo not given)	n	n	n	84.3	x	n
O=C(CSC1=Nc2ccccc2C2=NC(CC(=O)NCc3ccco3)C(=O)N12)NCC1CCCO1 (stereo not given)	n	n	n	n	n	n
Cc1ccsc1/C=N/n1c(COc2ccccc2)n[nH]c1=S	x	x	n	x	x	x
COC(=O)CN(C#N)c1nc(SC)nc(N(C)C)n1	n	n	n	n	n	56
O=C1/C(=C/N(C(=O)c2ccco2)c2ccc(Cl)cc2)Sc2ccccc21	x	x	n	x	x	x
CCOC(=O)Cc1nnc(NC(=O)CSc2nnc3c4ccccc4n(C)c3n2)s1	n	n	n	92	n	96
CCOCCN1CCN(c2c(C)c(C)nc3cc(-c4cc(OC)cc(OC)c4)nn23)CC1	n	n	n	54.1	n	86.6
